Assay outcomes (PubChem)
PNC assembly inh: High Content Assay for Compounds that inhibit the Assembly of the Perinucleolar Compartment | PC3M PTB-GFP, PNC prevalence imaging, 16 h; active compounds read low | activity change (PNC), negative = inhibition, % at 10 µM | actives 3.1% (n = 140,000) | AID 2417, 2010;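 active = readout at or below -70, meaning at least 70% loss of cells showing the perinucleolar compartment, a nuclear body marking cancer cells; inconclusive = readout between -30 and a set limit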
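PC3M cells stably expressing PTB-GFP, 750–1000 cells/well, treated 16 h at 37 °C with compound (23 nl of library stock), in duplicate. After paraformaldehyde fixation and Hoechst stain, imaged at 20x; PNC prevalence scored by image analysis.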
IMPase Li inh: qHTS Assay for Identifying the Cell-Membrane Permeable IMPase Inhibitors: Potentiation with Lithium | CHO-M1 cells, IP1 TR-FRET (IP-One), carbachol + lithium | Potency, µM (highest dose often 59.4 µM), most hits filed as inhibitors | actives 0.35% (n = 210,000) | AID 1457, 2008;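 also: IP1 builds up when IMPase is blocked and the TR-FRET signal falls; nearly all actives have a fitted effect of over 50% in size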
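CHO cells stably expressing M1 receptor (2000/well, cultured 16–30 h) treated 30 min at 37C with compound plus low lithium. Cytosolic IP1 by TR-FRET (665/620 ratio and 620 channel) after 10 min lysis; AC50 by Hill fit.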
NPSR antagonist: qHTS Assay for Antagonists of the Neuropeptide S Receptor: cAMP Signal Transduction; CHO-NPSR cells, cAMP TR-FRET, antagonist mode; Potency, µM (titrated, usually from 38.3 µM), most hits filed as inhibitors; actives 1% (n = 220,000); AID 1461, 2008; also: nearly all actives have a fitted effect of over 50% in size
IMPase inh: qHTS Assay for Identifying the Cell-Membrane Permeable IMPase Inhibitors; Inositol monophosphatase 1 (Rattus norvegicus), P97697; CHO-M1 cells, IP1 accumulation, HTRF TR-FRET ratio; inhibition (IP1 accumulation), % at 46.1 µM; 120,000 tested, under 10 active; AID 901, 2007; active = well fitted curve in the direction sought with a large enough effect in the signal ratio, not every such curve was filed as active; inconclusive = small, poorly fitted or top-dose-only effect, or a change in a side signal; inactive = no such curve, though single readings can be large or run the other way; the % refers to the signal ratio;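 also: cells stimulated with carbachol in lithium chloride buffer; higher means more IMPase inhibition seen as more IP1 and lower FRET ratio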
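Elevated IP1 in lysates lowers TR-FRET signal (665/620 ratio and 620 channel reported). Cells were CHO-M1, given carbachol (50 uM as added) plus 50mM LiCl, pH 7.4, 30 min, 37C; compounds titrated up to 46 uM; AC50 by Hill equation.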
ALDH1A1 inh: qHTS Assay for Inhibitors of Aldehyde Dehydrogenase 1 (ALDH1A1); Potency, µM (highest dose often 75.3 µM), actives largely listed as inhibitors; actives 7.3% (n = 220,000); Aldehyde dehydrogenase 1A1 (Homo sapiens), P00352; Purified ALDH1A1, NADH fluorescence, propionaldehyde substrate; AID 1030, 2008; active = well fitted inhibition curve with a large enough effect, not every such curve was filed as active; inconclusive = small, poorly fitted or top-dose-only effect, or another doubt; inactive = no such curve, though single readings can be large or run the other way
Target sequence (P00352 whole entry, looked up): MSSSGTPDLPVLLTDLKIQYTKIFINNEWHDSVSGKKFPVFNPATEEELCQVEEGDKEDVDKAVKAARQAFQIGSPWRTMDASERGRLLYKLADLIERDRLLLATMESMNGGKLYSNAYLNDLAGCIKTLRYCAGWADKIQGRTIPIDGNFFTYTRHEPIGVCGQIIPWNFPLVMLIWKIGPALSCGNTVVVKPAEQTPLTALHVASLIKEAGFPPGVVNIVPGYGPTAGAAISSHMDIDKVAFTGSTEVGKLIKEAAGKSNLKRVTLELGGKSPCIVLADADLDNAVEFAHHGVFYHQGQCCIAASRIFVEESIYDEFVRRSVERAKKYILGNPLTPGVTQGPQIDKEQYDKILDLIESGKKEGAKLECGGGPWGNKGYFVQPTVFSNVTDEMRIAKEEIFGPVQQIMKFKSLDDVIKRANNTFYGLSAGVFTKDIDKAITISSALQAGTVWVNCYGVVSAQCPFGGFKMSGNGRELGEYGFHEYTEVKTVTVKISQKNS
HPGD block: qHTS Assay for Inhibitors of HPGD (15-Hydroxyprostaglandin Dehydrogenase). 15-hydroxyprostaglandin dehydrogenase [NAD(+)] (Homo sapiens), P15428. actives 4.3% (n = 150,000). purified HPGD, NADH fluorescence kinetic, PGE2 substrate. Potency, µM, most hits filed as inhibitors; active = well fitted inhibition curve with a large enough effect, not every such curve was filed as active; inconclusive = small, poorly fitted or top-dose-only effect, or another doubt; inactive = no such curve, though single readings can be large or run the other way
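NADH formation kinetics: reaction with 30 uM PGE2 and 1 mM NAD+ (final), 20 nM enzyme, Tris-HCl pH 8 with Tween 20, after 15 min compound preincubation at room temperature. Fluorescence change, last versus first of five reads.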
Each line names hits and unclear results; the compound was inactive in the other large screens. Shown are actives, neighbours in structure and some others; about 11% of the full set was active somewhere. Unless noted, calls follow the shape of the dose curve; as a rule, active = well fitted curve in the direction sought with a large enough effect; inconclusive = small, poorly fitted or top-dose-only effect, or another doubt; inactive = no such curve, though single readings can be large; an effect the other way counts as inactive or inconclusive.

O=C(CSc1nnnn1Cc1ccccc1)c1ccccc1	ALDH1A1 inh inconclusive
Cc1cccc(CCNC(=O)C2CCC(CNS(=O)(=O)c3cccs3)CC2)c1 (stereo not given)	ALDH1A1 inh 1.8µM (no result: PNC assembly inh, IMPase inh, HPGD block)
Cc1ccc(NC(=O)CCC(=O)NNC(=O)c2ccco2)cc1C	none
Cc1ccc(/C=C/C(=O)Nc2ccc(N(C)C)cc2)o1	none (no result: IMPase inh)
CCOCCCNC(=O)CN1C(=O)CSc2ccccc21	none (no result: IMPase inh)
COCCCn1c(=S)[nH]c2sc3c(c2c1=O)CCCS3	IMPase Li inh inconclusive, NPSR antagonist 7.94µM, ALDH1A1 inh 25.1µM (no result: PNC assembly inh, IMPase inh, HPGD block)
O=C(Nc1ccc(Cl)cc1F)c1cc(S(=O)(=O)N2CCCCC2)ccc1F	none (no result: IMPase inh)
N=C(N)SCc1ccc(Cl)cc1Cl (tested in a mixture with another compound)	HPGD block inconclusive (no result: PNC assembly inh, NPSR antagonist, IMPase inh)
CCc1ccc(-c2cc(C(=O)Nn3cnnc3)c3ccccc3n2)cc1	PNC assembly inh -82, ALDH1A1 inh inconclusive
CN(C)c1ccc(NC(=O)Cn2cc3c(n2)CCCC3)cc1	none
O=C1CC(c2ccco2)CC2=C1C=Nc1ccccc1N2 (stereo not given)	PNC assembly inh inconclusive, ALDH1A1 inh 2µM
O=C(NNC(=O)c1oc2ccccc2c1-n1cccc1)c1ccco1	ALDH1A1 inh inconclusive (no result: PNC assembly inh, IMPase inh, HPGD block)
CCc1nnc(NCC(=O)N2CCc3ccccc32)s1	PNC assembly inh inconclusive, IMPase inh inconclusive, ALDH1A1 inh 25µM
COC(=O)C1=C(C)NC(=O)NC1c1ccc(N2CCC(c3ccccc3)=N2)cc1 (stereo not given)	ALDH1A1 inh inconclusive (no result: PNC assembly inh, IMPase inh, HPGD block)
Cc1ccc(C)c2[nH]c(=O)c(CN(Cc3cccs3)C(=S)NCc3ccco3)cc12	ALDH1A1 inh 25.1µM (no result: IMPase inh)
CNC(=O)CSc1nnc(-c2cc(C)cc(C)c2)o1	PNC assembly inh -103
O=C(c1ccccc1)N(Cc1nc2ccccc2c(=O)[nH]1)C1CCCCC1	ALDH1A1 inh 3.5µM (no result: PNC assembly inh, IMPase inh, HPGD block)
Cc1cc(C)c(C(=O)COc2cccnc2[N+](=O)[O-])cc1C	ALDH1A1 inh 1.6µM
COCCn1nnnc1CN(CCc1ccc(OC)c(OC)c1)Cc1cc2ccc(C)cc2[nH]c1=O	ALDH1A1 inh 11µM
CN1CCN(C(c2cccnc2)c2ccc3cccnc3c2O)CC1 (stereo not given)	PNC assembly inh inconclusive, ALDH1A1 inh 1.9µM
COc1ccc(C(=O)CSc2nnnn2Cc2ccccc2)cc1	ALDH1A1 inh 13µM
CCc1cc(C(=O)Nc2ccc(C)cc2Br)cs1	none
COc1ccccc1NC(=O)c1cccnc1	none
CC(C)(C)NC(=O)C(c1ccncc1)N(Cc1cccs1)C(=O)c1csnn1 (stereo not given)	none (no result: PNC assembly inh, IMPase Li inh, IMPase inh, ALDH1A1 inh, HPGD block)
Cc1c(Br)ccc(NC(=O)CCN2C(=O)C3C4CCC(C4)C3C2=O)c1C (stereo not given)	ALDH1A1 inh 32µM
CC(=O)Oc1ccc([N+](=O)[O-])cc1N1C(=O)c2ccccc2C1=O	none (no result: IMPase inh)
O=C(NCCSc1ccccc1)c1ccc(Br)cc1	none (no result: IMPase inh)
CCOc1ccccc1N(CC(=O)N1CCCCCC1)S(C)(=O)=O	none
CCc1ccc(NC(=O)N(CCCOC(C)C)C2CCN(C(C)=O)CC2)cc1	IMPase inh inconclusive, ALDH1A1 inh inconclusive
Cc1ccc2[nH]c(-c3ccccc3)cc(=O)c2c1	PNC assembly inh -111, HPGD block inconclusive
Cc1ccc2nc(N3C(=O)C(O)=C(C(=O)c4ccc(C)o4)C3c3cccc(O)c3)sc2c1 (stereo not given)	IMPase Li inh 8.9µM (no result: PNC assembly inh, IMPase inh, HPGD block)
c1ccc(-c2nn3c(-c4ccccc4)nnc3s2)cc1	NPSR antagonist inconclusive
COc1ccc(-n2c(C)cc(C(=O)COC(=O)Cn3cnc4ccccc43)c2C)cc1	ALDH1A1 inh 13µM
